Reference: PubChem BioAssay (NCATS)
A number with no mark means an inactive call. Results filed as inconclusive are left out. Entries that show only a call come without a potency. Active and inactive are the calls of the source. Unless noted, calls follow the shape of the dose curve; as a rule, active = well fitted curve in the direction sought with a large enough effect; inconclusive = small, poorly fitted or top-dose-only effect, or another doubt; inactive = no such curve, though single readings can be large; an effect the other way counts as inactive or inconclusive.

What was measured:
[1] = AP1 Signaling Pathway (AID 357; active = well fitted curve in either direction with a large enough effect, not every such curve was filed as active;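 also: ME-180 reporter cells stimulated with EGF at its EC50 level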); settings: ME-180 AP-1-bla reporter, EGF-induced, beta-lactamase ratio, 5 h; at 7.69 µM (top of the series) unless noted
Method in brief: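 AP-1-bla ME-180 cells, Opti-MEM + 0.5% dialyzed FBS, plated overnight 37 °C. Cpd titration + EC50 EGF, 5 h 37 °C. CCF4 2.5 h RT; ex 405, em 460/530 ratio → %activity, AC50.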

[2] = biological target: Cytochrome P450 1A2 (Homo sapiens) (UniProt P05177); assay: p450-cyp1a2 (AID 410; calls by dose curve; also: potency is read from the fitted curve at half-maximal effect)
Cytochrome P450 1A2 (Homo sapiens), sequence (P05177 whole entry, looked up): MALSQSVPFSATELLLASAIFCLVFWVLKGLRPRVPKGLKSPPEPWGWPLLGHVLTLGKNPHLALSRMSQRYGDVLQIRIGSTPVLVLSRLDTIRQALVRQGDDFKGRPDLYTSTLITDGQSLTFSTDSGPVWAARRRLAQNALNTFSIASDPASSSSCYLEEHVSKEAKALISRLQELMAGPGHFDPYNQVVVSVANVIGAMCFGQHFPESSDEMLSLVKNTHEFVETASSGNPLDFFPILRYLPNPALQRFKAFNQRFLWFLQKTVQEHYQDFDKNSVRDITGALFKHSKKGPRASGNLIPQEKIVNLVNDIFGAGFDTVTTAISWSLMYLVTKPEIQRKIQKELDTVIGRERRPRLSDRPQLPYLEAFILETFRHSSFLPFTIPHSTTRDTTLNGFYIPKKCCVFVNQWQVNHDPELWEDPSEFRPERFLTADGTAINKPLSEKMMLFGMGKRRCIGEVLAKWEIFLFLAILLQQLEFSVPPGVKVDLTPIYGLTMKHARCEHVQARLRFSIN
Method in brief: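 Read-out is luminescence from luciferin produced by CYP1A2 demethylation of Luciferin-ME (100uM, at Km). Detection reagent stopped the 60 min NADPH-dependent reaction; signals were normalized to 57 uM furafylline.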

[3] = NFAT Signaling Pathway (AID 444; active = well fitted curve in either direction with a large enough effect, not every such curve was filed as active;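 also: carbachol stimulus at about its EC50 of 1 µM final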); settings: Jurkat NFAT-bla M1, carbachol, beta-lactamase ratio, 5 h; at 7.69 µM (top of the series) unless noted
Method in brief: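 Read-out: CCF4 FRET ratio (460 nm/530 nm) after 1 h RT dye loading, used for %activity and AC50 from titration series. Cells: Jurkat NFAT-β-lactamase/M1 line, treated with compound plus 1 uM carbachol for 5 h, 37 °C.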

[4] = Stat Signaling Pathway (AID 446; active = well fitted curve in either direction with a large enough effect, not every such curve was filed as active;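 also: ME-180 cervical cancer cells given 40 pM IL-6 alongside compound; SIE-controlled beta-lactamase reporter measured as 460/530 nm FRET emission ratio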); settings: ME-180 (cervical carcinoma) SIE beta-lactamase reporter, IL-6 stimulated, 5 h; at 7.69 µM (top of the series) unless noted
Method in brief: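 FRET read-out (405 nm excitation, 460/530 nm emission) of a beta-lactamase reporter under a STAT-inducible element in ME-180 cervical carcinoma cells. Cells with compound receive 40 pM IL-6 for 5 h. Values are normalised to AC90 stimulation and AC90 JAK-inhibitor controls.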

[5] = biological target: Glucocorticoid receptor (Homo sapiens) (UniProt P04150); assay: GR-GFP Redistribution (AID 450;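 active = compounds whose dose series gives a full or clear partial fitted curve of increased nuclear translocation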; also: potency is read from the fitted curve at half-maximal effect); settings: U2OS GR-GFP nuclear translocation, laser cytometry, 2 h
Glucocorticoid receptor (Homo sapiens), sequence (P04150 whole entry, looked up, the tested form may be a part): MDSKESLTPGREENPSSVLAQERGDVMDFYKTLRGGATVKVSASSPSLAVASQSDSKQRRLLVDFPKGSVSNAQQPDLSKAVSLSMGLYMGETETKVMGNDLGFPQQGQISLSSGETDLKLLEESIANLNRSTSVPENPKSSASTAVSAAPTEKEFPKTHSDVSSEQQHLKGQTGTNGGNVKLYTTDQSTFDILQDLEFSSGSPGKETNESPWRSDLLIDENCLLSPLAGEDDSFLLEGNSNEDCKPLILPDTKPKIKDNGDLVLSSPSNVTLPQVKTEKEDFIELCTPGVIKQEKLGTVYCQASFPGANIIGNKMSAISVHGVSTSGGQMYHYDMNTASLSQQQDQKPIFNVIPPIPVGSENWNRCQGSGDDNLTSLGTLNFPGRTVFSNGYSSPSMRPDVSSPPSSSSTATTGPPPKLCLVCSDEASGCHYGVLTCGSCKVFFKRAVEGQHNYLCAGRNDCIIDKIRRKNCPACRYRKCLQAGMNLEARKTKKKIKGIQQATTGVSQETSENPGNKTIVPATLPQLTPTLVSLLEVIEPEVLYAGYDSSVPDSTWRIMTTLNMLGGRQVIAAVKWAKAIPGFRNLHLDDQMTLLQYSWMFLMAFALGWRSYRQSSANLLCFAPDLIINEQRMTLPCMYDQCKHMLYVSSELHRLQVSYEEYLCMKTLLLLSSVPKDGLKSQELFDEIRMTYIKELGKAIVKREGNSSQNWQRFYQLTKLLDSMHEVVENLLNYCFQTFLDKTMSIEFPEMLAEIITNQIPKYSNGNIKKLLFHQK

[6] = biological target: Glucocorticoid receptor (Homo sapiens) (UniProt P04150); assay: GR-EFC Redistribution (AID 451; calls by dose curve; also: potency is read from the fitted curve at half-maximal effect); settings: CHO-K1 GR-EFC translocation, beta-gal luminescence, 2 h
Method in brief: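 Translocation of GR-ED fusion to nuclear EA restores b-gal, read by luminescence after 1 h room-temperature detection. Engineered CHO-K1 biosensor cells, 1,000/well, exposed 2 h at 37 C to titrations up to 46 uM final.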

[7] = biological target: 3',5'-cyclic-AMP phosphodiesterase 4B (Homo sapiens) (UniProt Q07343); assay: qHTS Assay for Inhibitors of PDE-IV (AID 607; active = well fitted activation curve with a large enough effect in the main read-out, with a control signal flat, not every such curve was filed as active)
3',5'-cyclic-AMP phosphodiesterase 4B (Homo sapiens), sequence (Q07343 whole entry, looked up): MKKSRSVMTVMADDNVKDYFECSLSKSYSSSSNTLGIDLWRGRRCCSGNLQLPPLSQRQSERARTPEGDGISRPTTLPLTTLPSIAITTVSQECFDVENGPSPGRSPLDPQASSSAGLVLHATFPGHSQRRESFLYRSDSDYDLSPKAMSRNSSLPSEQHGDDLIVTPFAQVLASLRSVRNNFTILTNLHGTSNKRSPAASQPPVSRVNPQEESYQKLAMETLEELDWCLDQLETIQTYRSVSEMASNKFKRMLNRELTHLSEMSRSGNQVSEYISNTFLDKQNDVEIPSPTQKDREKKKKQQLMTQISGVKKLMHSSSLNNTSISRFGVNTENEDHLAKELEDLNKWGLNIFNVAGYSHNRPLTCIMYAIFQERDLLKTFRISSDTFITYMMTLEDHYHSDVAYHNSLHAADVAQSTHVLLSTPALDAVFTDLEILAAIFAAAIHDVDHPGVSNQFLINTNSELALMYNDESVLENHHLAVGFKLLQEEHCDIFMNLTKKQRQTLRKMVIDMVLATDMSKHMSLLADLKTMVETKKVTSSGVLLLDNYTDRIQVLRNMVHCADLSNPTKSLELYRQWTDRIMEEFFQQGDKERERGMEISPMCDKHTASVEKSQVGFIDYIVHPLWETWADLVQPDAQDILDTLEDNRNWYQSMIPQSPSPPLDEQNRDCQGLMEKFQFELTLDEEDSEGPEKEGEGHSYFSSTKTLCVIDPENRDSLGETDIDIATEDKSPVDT
Method in brief: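 Cell-based read-out of cAMP via a modified cyclic nucleotide-gated channel and membrane potential dye (535/590 nm) in HEK293 cells expressing PDE4 endogenously. Compounds tested up to 22.9 uM final; 100 uM RO 20-1724 reference.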

[8] = biological target: Guanine nucleotide-binding protein G(i) subunit alpha-1 (Homo sapiens) (UniProt P63096); assay: qHTS Assay for Inhibitors of RGS12 GoLoco Motif Activity (Green Fluorophore) (AID 879);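 also: negative values mean loss of peptide binding seen as reduced polarization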
Guanine nucleotide-binding protein G(i) subunit alpha-1 (Homo sapiens), sequence (P63096 whole entry, looked up): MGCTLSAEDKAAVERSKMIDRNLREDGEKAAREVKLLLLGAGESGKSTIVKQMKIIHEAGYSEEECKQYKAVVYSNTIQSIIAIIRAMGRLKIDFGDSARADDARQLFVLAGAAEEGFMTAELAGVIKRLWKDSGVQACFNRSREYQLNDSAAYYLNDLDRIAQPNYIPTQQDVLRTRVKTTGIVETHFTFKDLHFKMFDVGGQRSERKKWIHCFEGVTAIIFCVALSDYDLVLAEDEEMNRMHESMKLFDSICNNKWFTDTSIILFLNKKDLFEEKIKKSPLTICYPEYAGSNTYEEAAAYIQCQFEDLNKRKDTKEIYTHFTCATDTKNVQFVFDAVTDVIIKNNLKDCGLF
Method in brief: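 A drop in FITC polarization marked displacement of the FITC-tagged RGS12 GoLoco peptide (10 nM) from Gαi1 (50 nM). Compounds were incubated 10 min at room temperature in Tris pH 7.5 buffer containing 150 mM NaCl, 0.1 mM GDP and 0.05% NP40; unlabeled peptide titration served as control.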

[9] = biological target: Cytochrome P450 3A4 (Homo sapiens) (UniProt P08684); assay: qHTS Assay for Activators of Cytochrome P450 3A4 (AID 885); also: nearly all actives have a fitted effect of over 65% in size
Method in brief: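 Luminescent readout of luciferin formed from 25 uM Luciferin-PPXE (KM level) by 20 nM CYP3A4 in 200 mM KPO4, with 60 min NADPH-driven reaction at room temperature after 10 min compound exposure. Ketoconazole (57 uM) defined 100% inhibition.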

[10] = qHTS Assay for Identification of Small Molecule Antagonists for NFkB Signaling Pathway (AID 895; active = well fitted inhibition curve with a large enough effect in the signal ratio, with a control signal flat, not every such curve was filed as active; the % refers to the signal ratio)
Method in brief: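 Beta-lactamase reporter read-out (460 and 530 nm emission ratio, 405 nm excitation, 2 hrs substrate loading RT) after 5 hr stimulation with 10 pM TNF alpha in compound-treated NFkB-bla ME-180 cells in low-serum medium.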

[11] = qHTS Assay for Identification of Small Molecule Agonists for Thrombopoietin (TPO) Signaling Pathway (AID 917)
Method in brief: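 First, Ba/F3 cells with human TPO receptor were held overnight without IL-3. Next, compounds and TPO (26 pM final) were added. After 24 hrs at 37 C, luciferase detection reagent was added and luminescence measured following 10 min at room temperature.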

[12] = biological target: Muscarinic acetylcholine receptor M1 (Rattus norvegicus) (UniProt P08482); assay: qHTS Assay for Antagonists of Acetylcholine Muscarinic M1 Receptor: Kinetic Measurement of Intracellular Calcium Response (AID 943); also: nearly all actives have a fitted effect of over 75% in size; also: potency is read from the fitted curve at half-maximal effect;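 as to activity change, negative = inhibition: Fluo-4 calcium signal as peak divided by basal fluorescence over 4 min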
Muscarinic acetylcholine receptor M1 (Rattus norvegicus), sequence (P08482 whole entry, looked up): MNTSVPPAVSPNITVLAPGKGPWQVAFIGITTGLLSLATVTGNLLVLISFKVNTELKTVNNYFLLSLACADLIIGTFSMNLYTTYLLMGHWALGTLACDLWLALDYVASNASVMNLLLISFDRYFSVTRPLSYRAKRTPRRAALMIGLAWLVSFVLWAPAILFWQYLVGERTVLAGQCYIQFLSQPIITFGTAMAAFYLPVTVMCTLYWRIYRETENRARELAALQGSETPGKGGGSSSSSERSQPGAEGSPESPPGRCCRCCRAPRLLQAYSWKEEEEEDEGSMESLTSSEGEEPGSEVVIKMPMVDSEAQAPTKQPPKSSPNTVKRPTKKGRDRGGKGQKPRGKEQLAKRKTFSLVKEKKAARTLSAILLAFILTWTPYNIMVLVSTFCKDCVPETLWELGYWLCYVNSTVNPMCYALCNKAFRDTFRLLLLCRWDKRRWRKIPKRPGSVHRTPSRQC
Method in brief: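 Quantitative HTS in CHO-M1 (rat receptor) cells: 10 min compound exposure ahead of 100 nM carbachol, Fluo-4 fluorescence followed 4 min, value expressed as peak-to-basal ratio.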

[13] = biological target: Muscarinic acetylcholine receptor M1 (Rattus norvegicus) (UniProt P08482); assay: qHTS Assay for Antagonists of Acetylcholine Muscarinic M1 Receptor: Measurement of IP-One Response (AID 944); also: nearly all actives have a fitted effect of over 75% in size
Method in brief: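 Antagonism was measured as loss of carbachol-driven (EC80) IP1 accumulation in CHO cells carrying rat M1, using a homogeneous IP-One TR-FRET kit read at 620 and 665 nm.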

[14] = biological target: Pyruvate kinase (Leishmania mexicana) (UniProt Q27686); assay: qHTS Validation Assay for Inhibitors of Leishmania Mexicana Pyruvate Kinase (AID 945)
Pyruvate kinase (Leishmania mexicana), sequence (Q27686 2-499 E452W): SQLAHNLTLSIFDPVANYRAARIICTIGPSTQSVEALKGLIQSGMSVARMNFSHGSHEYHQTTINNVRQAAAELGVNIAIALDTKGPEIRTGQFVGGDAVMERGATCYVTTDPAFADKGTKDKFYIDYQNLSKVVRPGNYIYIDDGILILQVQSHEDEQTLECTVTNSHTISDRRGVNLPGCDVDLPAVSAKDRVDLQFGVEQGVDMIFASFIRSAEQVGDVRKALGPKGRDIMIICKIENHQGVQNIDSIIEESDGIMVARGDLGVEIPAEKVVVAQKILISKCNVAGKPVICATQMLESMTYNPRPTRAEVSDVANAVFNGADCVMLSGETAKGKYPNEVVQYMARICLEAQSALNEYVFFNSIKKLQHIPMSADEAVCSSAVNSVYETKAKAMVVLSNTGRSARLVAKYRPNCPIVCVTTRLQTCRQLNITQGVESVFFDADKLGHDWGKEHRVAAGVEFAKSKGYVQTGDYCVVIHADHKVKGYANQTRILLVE
Method in brief: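 Eight-point qHTS titrations in triplicate, data normalized to DMSO neutral control. Reaction: 0.2 nM LmPYK E451W mutant, 0.5 mM PEP, 0.1 mM ADP, 7 mM MgCl2, pH 7.2, one hour at room temperature; luminescent ATP detection.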

[15] = biological target: Pyruvate kinase PKM (Homo sapiens) (UniProt P14618); assay: qHTS Assay for Activators of Human Muscle Pyruvate Kinase (AID 954; active = well fitted curve in the direction sought with a large enough effect, not every such curve was filed as active)
Pyruvate kinase PKM (Homo sapiens), sequence (P14618 whole entry, looked up): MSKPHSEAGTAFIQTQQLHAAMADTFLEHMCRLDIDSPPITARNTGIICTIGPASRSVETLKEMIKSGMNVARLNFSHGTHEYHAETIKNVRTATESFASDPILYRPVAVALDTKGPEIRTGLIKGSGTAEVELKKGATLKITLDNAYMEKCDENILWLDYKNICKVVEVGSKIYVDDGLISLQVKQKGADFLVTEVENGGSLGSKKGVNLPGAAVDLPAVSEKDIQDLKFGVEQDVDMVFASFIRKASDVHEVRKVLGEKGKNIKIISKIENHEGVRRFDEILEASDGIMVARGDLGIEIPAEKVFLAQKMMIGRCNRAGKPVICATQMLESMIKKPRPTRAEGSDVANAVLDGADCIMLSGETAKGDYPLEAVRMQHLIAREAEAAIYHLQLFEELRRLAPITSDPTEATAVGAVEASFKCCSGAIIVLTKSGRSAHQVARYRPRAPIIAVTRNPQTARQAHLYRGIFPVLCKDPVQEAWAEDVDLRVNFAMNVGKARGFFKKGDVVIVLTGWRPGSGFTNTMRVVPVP
Method in brief: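 ATP production by PKM2 detected via luciferase luminescence after 1 h room-temperature reaction (0.1 nM enzyme, PEP at Km 0.5 mM, ADP 0.1 mM, pH 7.2 imidazole buffer). Inhibition scaled to no-enzyme control; activation referenced to 0.3 nM enzyme wells.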

[16] = biological target: Alpha-galactosidase A (Homo sapiens) (UniProt P06280); assay: Counterscreen for Glucocerebrosidase Inhibitors: qHTS Assay for Human alpha-Galactosidase at pH 4.5 (AID 992)
Alpha-galactosidase A (Homo sapiens), sequence (P06280 whole entry, looked up): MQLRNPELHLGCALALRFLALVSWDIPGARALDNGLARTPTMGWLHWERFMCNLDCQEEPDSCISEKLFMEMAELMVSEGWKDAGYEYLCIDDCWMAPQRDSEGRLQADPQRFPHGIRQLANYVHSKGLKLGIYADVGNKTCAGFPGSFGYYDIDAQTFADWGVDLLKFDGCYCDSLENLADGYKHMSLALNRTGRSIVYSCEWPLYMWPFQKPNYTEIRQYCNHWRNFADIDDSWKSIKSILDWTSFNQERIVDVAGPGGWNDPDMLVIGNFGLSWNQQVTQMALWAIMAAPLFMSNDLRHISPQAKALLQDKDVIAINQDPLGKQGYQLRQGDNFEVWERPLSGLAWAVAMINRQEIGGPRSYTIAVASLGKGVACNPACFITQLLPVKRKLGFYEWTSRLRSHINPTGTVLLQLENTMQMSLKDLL
Method in brief: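 Fluorogenic 1536-well qHTS at pH 4.5 (citrate, Tween-20): 2 nM enzyme, 80 uM 4-MU-alpha-galactoside, 20 min room temperature, NaOH/glycine stop. Titration 0.7 nM to 77 uM, data normalized to no-enzyme and full-activity controls, Hill-fitted AC50.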

[17] = biological target: alpha-glucosidase (Oryza sativa, rice) (UniProt Q653V4); assay: Counterscreen for Glucocerebrosidase Inhibitors: qHTS Assay for Rice alpha-Glucosidase at pH 5.0 (AID 997)
Method in brief: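 Endpoint fluorogenic assay at pH 5.0: compounds (0.7 nM to 77 uM) titrated against 4 nM rice enzyme and 400 uM 4-MU-alpha-glucoside for 20 min at room temperature; NaOH/glycine stop, read ex 365/em 440 nm, Hill-fitted AC50.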

[18] = biological target: Mitogen-activated protein kinase 10 (Mus musculus) (UniProt Q61831); assay: JNK3 AlphaScreen Assay (AID 530; active = well fitted curve in either direction with a large enough effect, not every such curve was filed as active;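 also: kinase came from lysate of stimulated human HepG2 cells; signal reports phosphorylation of biotinylated GST-cJun 1-79 at Ser73 with 10 µM ATP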)
Method in brief: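 Kinase buffer: 20 mM Tris-HCl pH 7.6, 10 mM MgCl2, 1 mM DTT, 0.1 mM Na3VO4, 0.01% Tween-20; ATP 10 uM. Substrate biotin-GST-cJun(1-79), enzyme from activated HepG2 lysates. Detection by Ser73 phospho-antibody AlphaScreen.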

[19] = biological target: Cytochrome P450 2C19 (Homo sapiens) (UniProt P33261); assay: qHTS Assay for Inhibitors and Substrates of Cytochrome P450 2C19 (AID 899); also: nearly all actives have a fitted effect of over 60% in size
Cytochrome P450 2C19 (Homo sapiens), sequence (P33261 whole entry, looked up): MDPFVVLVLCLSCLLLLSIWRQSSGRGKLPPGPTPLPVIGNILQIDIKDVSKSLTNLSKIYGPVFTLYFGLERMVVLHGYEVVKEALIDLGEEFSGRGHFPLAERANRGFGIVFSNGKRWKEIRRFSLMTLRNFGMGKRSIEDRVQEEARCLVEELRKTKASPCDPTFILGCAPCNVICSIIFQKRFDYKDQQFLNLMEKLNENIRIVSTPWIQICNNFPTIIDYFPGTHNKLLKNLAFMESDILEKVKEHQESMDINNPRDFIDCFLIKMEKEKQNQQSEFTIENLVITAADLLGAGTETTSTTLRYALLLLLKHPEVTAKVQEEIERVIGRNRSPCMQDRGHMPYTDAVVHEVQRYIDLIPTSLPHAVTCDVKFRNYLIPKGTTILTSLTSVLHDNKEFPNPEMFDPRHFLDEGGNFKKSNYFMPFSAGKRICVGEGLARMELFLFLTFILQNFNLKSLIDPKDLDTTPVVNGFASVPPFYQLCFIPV
Method in brief: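 5nM enzyme + 10uM Luciferin-H EGE (=KM), 50mM KPO4; cpd pin-transferred, 10 min 37C; NADPH regen, 60 min 37C; stopped w/ luciferin detection reagent, 20 min; luminescence. Normalized to 57uM ketoconazole (AC100).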

SMILES	activity change, negative = inhibition [1]	Potency [2]	activity change, negative = inhibition [3]	activity, negative = inhibition [4]	Potency [5] [µM]	Potency [6] [µM]	Potency [7]	outcome [8]	Potency [9]	Potency [10]	outcome [11]	Potency [12]	Potency [13]	outcome [14]	outcome [15]	outcome [16]	Potency [17]	Potency [18]	Potency [19]
COc1cc([C@H](O)CO)ccc1O	-0.627% [at 38 µM]	inactive	2.95% [at 38 µM]	17.1% [at 38 µM]	> 46	> 46	inactive	inactive	inactive	inactive	inactive	inactive	inactive	inactive	inactive	inactive	inactive	–	–
CSC(N)=NCCC[C@@H](N)C(=O)O	19.2% [at 38 µM]	inactive	6.92% [at 38 µM]	10.5% [at 38 µM]	> 46	> 46	inactive	–	–	–	–	–	inactive	inactive	inactive	inactive	inactive	inactive	inactive
COc1cc(OC)cc([C@H](CNc2ncnc3c2ncn3[C@@H]2O[C@@H](CO)[C@H](O)[C@@H]2O)c2ccccc2C)c1	-6.78% [at 38 µM]	inactive	19.3% [at 38 µM]	3.32% [at 38 µM]	> 46	> 46	inactive	–	–	–	–	–	–	–	–	–	–	inactive	inactive
Cc1c(NC(=O)Nc2c(Cl)cccc2Cl)c(=O)n(-c2ccccc2)n1C	4.18%	inactive	-0.333%	-1.35%	> 46	> 9.22	inactive	–	–	–	–	–	–	–	–	–	–	inactive	–
Nc1nc(SCc2ccc([N+](=O)[O-])cc2)c2ncn([C@@H]3O[C@@H](CO)[C@@H](O)[C@H]3O)c2n1	-11.9% [at 38 µM]	inactive	0.367% [at 38 µM]	-17% [at 38 µM]	> 46	> 46	inactive	inactive	inactive	inactive	inactive	25.1 µM (active)	–	inactive	inactive	inactive	inactive	–	–
Cc1ccccc1/C=C\C1=NCCN1	-3.38% [at 38 µM]	6.31 µM (active)	-1.9% [at 38 µM]	5.08% [at 38 µM]	> 46	> 46	inactive	–	–	–	–	–	inactive	inactive	inactive	inactive	inactive	inactive	–
